Consider 38 compounds from the supplement of paper PMC12024529.

The test deals with HEK293 WT BDD-FVIII-Gluc. In words: secreted FVIII-Gluc luciferase Z-score vs DMSO control; higher = more FVIII-Gluc secretion. To be noted: 5 µM. The procedure:
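Natural plant-compound library (480 compounds, ST catalogue IDs) screened on HEK293 cells stably expressing WT BDD-FVIII-Gaussia luciferase fusion at 5 µM. Secreted Gluc activity in the medium is given as a Z-score relative to DMSO controls.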
For the compound `CN1C(CC(=O)c2ccccc2)CCC[C@H]1CC(O)c1ccccc1` (stereo partly drawn), the “secreted FVIII-Gluc luciferase Z-score” value was -0.246.

In the case of `CC(=O)N1C=C(C2CCCCN2)CCC1` (stereo not drawn), the “secreted FVIII-Gluc luciferase Z-score” value came out at 0.76.

In the case of `Nc1ccccc1C(=O)CC(N)C(=O)O` (stereo not drawn), the “secreted FVIII-Gluc luciferase Z-score” value was -1.11.

As to `CC(C)[C@@H](C)/C=C/[C@@H](C)[C@H]1CC[C@H]2C3=CC=C4C[C@@H](O)CC[C@]4(C)[C@H]3CC[C@]12C`, the “secreted FVIII-Gluc luciferase Z-score” value came out at 0.958.

For `O=c1ccc2cc3ccoc3cc2o1`, the “secreted FVIII-Gluc luciferase Z-score” value is -0.26.

Consider `C[C@]12CCC(=O)C=C1CC[C@@H]1[C@@H]2[C@@H](O)C[C@@]2(C)[C@H]1CC[C@]2(O)C(=O)CO`, for which the “secreted FVIII-Gluc luciferase Z-score” value amounted to 4.35.

Regarding `CC[C@@H]1OC(=O)[C@@H](C)[C@H](O[C@H]2C[C@@](C)(OC)[C@@H](O)[C@H](C)O2)C(C)[C@H](O[C@H]2O[C@@H](C)C[C@@H](N(C)C)[C@@H]2O)[C@@](C)(O)C[C@H](C)C(=O)[C@@H](C)[C@H](O)[C@@]1(C)O` (stereo partly drawn), the “secreted FVIII-Gluc luciferase Z-score” value was -1.17.

Regarding `Nc1nc2c(ncn2[C@@H]2O[C@H](CO)[C@@H](O)[C@H]2O)c(=O)[nH]1`, the “secreted FVIII-Gluc luciferase Z-score” value came out at 1.04.

With `COc1ccc(C(=O)C2C3C4COC(O4)C(=O)C3C3C=Cc4ccccc4N32)c(OC)c1` (stereo not drawn), the “secreted FVIII-Gluc luciferase Z-score” value is -0.809.

As for `C=C1CC/C=C(\C)CC[C@@H]2[C@@H]1CC2(C)C`, the “secreted FVIII-Gluc luciferase Z-score” value is 0.299.

`COc1cc2cc(Oc3ccc4ccc(=O)oc4c3)c(=O)oc2cc1O`: the “secreted FVIII-Gluc luciferase Z-score” value turned out to be 0.379.

For the compound `CC(C)c1ccc2c(c1)CCC1C(C)(CN)CCC[C@]21C` (stereo partly drawn), the “secreted FVIII-Gluc luciferase Z-score” value is 0.04.

As for `CC(C)=CCC/C(C)=C/CC/C(C)=C/CO`, the “secreted FVIII-Gluc luciferase Z-score” value came to 0.255.

Turning to `COc1cc2c(cc1OC)C(Cc1ccc(OC)c(OC)c1Oc1cc3c(cc1OC)-c1c(OC)c(OC)cc4c1C(C3)N(C)CC4)N(C)CC2` (stereo not drawn), the “secreted FVIII-Gluc luciferase Z-score” value stood at 0.304.

As to `COc1c2ccoc2cc2oc(=O)ccc12`, the “secreted FVIII-Gluc luciferase Z-score” value amounted to 0.335.

Regarding `Cc1cc(=O)cc2oc3cc(N)c(-c4c(C)cc(O)cc4O)c(C)c3nc1-2`, the “secreted FVIII-Gluc luciferase Z-score” value was -0.31.

As for `COc1cc2c(cc1OC)-c1c(OC)c(OC)cc3ccnc(c13)C2=O`, the “secreted FVIII-Gluc luciferase Z-score” value was -0.583.

Take `CC(C)CCCC(C)C1CCC2C3CC=C4CC(O)CCC4(C)C3CCC12C` (stereo not drawn): the “secreted FVIII-Gluc luciferase Z-score” value was determined as 0.231.

As to `Nc1ccn(C2OC(COP(=O)(O)O)C(O)C2O)c(=O)n1` (stereo not drawn), the “secreted FVIII-Gluc luciferase Z-score” value was found to be 0.194.

Regarding `CC(C)(CO)[C@@H](O)C(=O)NCCCO`, the “secreted FVIII-Gluc luciferase Z-score” value is 1.71.

Regarding `C=C1CCC(O)C/C1=C\C=C1/CCCC2(C)C1CCC2C(C)/C=C/C(C)C(C)C` (stereo not drawn), the “secreted FVIII-Gluc luciferase Z-score” value was -0.228.

Consider `CC(C)CC(NC(=O)C(NC(=O)NC(Cc1ccccc1)C(=O)O)C1CCN=C(N)N1)C(=O)NC(C=O)Cc1ccccc1` (stereo not drawn), for which the “secreted FVIII-Gluc luciferase Z-score” value was 0.979.

In the case of `COC(=O)CC[C@@H](C)[C@H]1CC[C@H]2[C@@H]3CC[C@@H]4C[C@H](O)CC[C@]4(C)[C@H]3C[C@H](O)[C@]12C`, the “secreted FVIII-Gluc luciferase Z-score” value worked out at 0.392.

As to `NCCc1cnc[nH]1`, the “secreted FVIII-Gluc luciferase Z-score” value was 0.378.

In the case of `CCC(C)C(=O)O[C@H]1C[C@@H](C)C=C2C=C[C@H](C)[C@H](CC[C@@H]3C[C@@H](O)CC(=O)O3)[C@H]21` (stereo partly drawn), the “secreted FVIII-Gluc luciferase Z-score” value was -0.369.

Turning to `CO[C@H]1/C=C/O[C@@]2(C)Oc3c(C)c(O)c4c(O)c(c(/C=N/N5CCN(C)CC5)c(O)c4c3C2=O)NC(=O)/C(C)=C\C=C\[C@H](C)[C@H](O)[C@@H](C)[C@@H](O)[C@@H](C)[C@H](OC(C)=O)[C@@H]1C`, the “secreted FVIII-Gluc luciferase Z-score” value was -0.504.

As to `O[C@@H]1COC2C1OC[C@@H]2O` (stereo partly drawn), the “secreted FVIII-Gluc luciferase Z-score” value turned out to be 0.547.

As for `C[C@H](CCC(=O)O)[C@H]1CC[C@H]2[C@@H]3[C@H](O)C[C@@H]4C[C@H](O)CC[C@]4(C)[C@H]3CC[C@]12C`, the “secreted FVIII-Gluc luciferase Z-score” value stood at 0.787.

As to `COc1cc2c(C(=O)c3ccccc3)c3c4c(cc(OC)c(OC)c4c2cc1OC)CCN3C`, the “secreted FVIII-Gluc luciferase Z-score” value is -1.18.

In the case of `N=c1ccn2c(n1)OC1C2OC(CO)[C@H]1O` (stereo partly drawn), the “secreted FVIII-Gluc luciferase Z-score” value is -1.3.

On to `O=c1[nH]c(=O)c2ncn([C@@H]3O[C@H](CO)[C@@H](O)[C@H]3O)c2[nH]1`, for which the “secreted FVIII-Gluc luciferase Z-score” value was 0.541.

Take `COc1c(-c2ccccc2)oc2c(ccc3occc32)c1=O`: the “secreted FVIII-Gluc luciferase Z-score” value was determined as 0.489.

As to `CC1=CC(=O)C2=C(C)CCC3C(C)C(=O)OC3C12` (stereo not drawn), the “secreted FVIII-Gluc luciferase Z-score” value amounted to 0.0708.

Regarding `C[C@H](CCC(=O)O)[C@H]1CC[C@H]2[C@@H]3C(=O)C[C@@H]4CC(=O)CC[C@]4(C)[C@H]3CC(=O)[C@]12C`, the “secreted FVIII-Gluc luciferase Z-score” value was determined as 0.818.

For `COC1OC2COC(c3ccccc3)OC2C(O)C1O` (stereo not drawn), the “secreted FVIII-Gluc luciferase Z-score” value was -1.04.

On to `CO[C@H]1/C=C/O[C@@]2(C)Oc3c(C)c(O)c4c(O)c(cc(O)c4c3C2=O)NC(=O)/C(C)=C\C=C\[C@H](C)[C@H](O)[C@@H](C)[C@@H](O)[C@@H](C)[C@H](OC(C)=O)[C@@H]1C`, for which the “secreted FVIII-Gluc luciferase Z-score” value is -0.224.

Turning to `OC[C@H]1O[C@@H](O[C@@H]2[C@@H](CO)O[C@](O)(CO)[C@H]2O)[C@H](O)[C@@H](O)[C@H]1O`, the “secreted FVIII-Gluc luciferase Z-score” value was found to be 0.26.

In the case of `Cc1ccc2oc(-c3ccccc3)cc(=O)c2c1`, the “secreted FVIII-Gluc luciferase Z-score” value worked out at 0.845.
